“And” between values parts separate entries of the source, which are not always exact repeats. Identical values can stand only once. Records with an inconclusive call do not appear. Where a structure was tested more than once in an assay, its records may differ in their call. The source made the active and inactive calls. Unless noted, calls follow the shape of the dose curve; as a rule, active = well fitted curve in the direction sought with a large enough effect in the repeat runs; inconclusive = weak or mixed curves; inactive = no such curve, though single readings can be large; an effect the other way counts as inactive or inconclusive.

Experiment [1] can be described thus: qHTS assay to test for compound auto fluorescence at 535 nm (green) in HEK293 cells (AID 720680). (qHTS replaces the single test concentration by a dilution series.)
A short description of experiment [2]: qHTS assay to test for compound auto fluorescence at 460 nm (blue) in HEK293 cell free culture (AID 720681). Also: potency is read from the fitted curve at half-maximal effect. The essentials:
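Test compounds were pinned into cell-free culture medium (DMEM with 10% FBS) and fluorescence was read directly at Ex/Em 405/460 nm. Signals were expressed as fluorescence equivalents of triamterene, with DMSO vehicle as control.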

A short description of experiment [3]: qHTS assay to test for compound auto fluorescence at 590 nm (red) in HEK293 cell free culture (AID 720683). The essentials: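 Tox21 10K library compounds were pinned into cell-free DMEM with 10% FBS and fluorescence was read at excitation 540 nm. Activity is expressed as Rose Bengal sodium equivalency.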
The nature of experiment [4]: qHTS assay to test for compound auto fluorescence at 590 nm (red) in HepG2 cell free culture (AID 720684). In a few lines: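 Measured in medium alone (MEM containing 10% FBS) following pintool addition of compound; emission at 590 nm with 540 nm excitation, referenced to Rose Bengal sodium.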
The nature of experiment [5]: qHTS assay to test for compound auto fluorescence at 460 nm (blue) in HepG2 cell free culture (AID 720685). In a few lines:
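Compound (23 nL) or DMSO pinned into cell-free MEM with 10% FBS; blue fluorescence read at 405/460 nm excitation/emission, expressed as auto-fluorescence equivalency to triamterene.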

The nature of experiment [6]: qHTS assay to test for compound auto fluorescence at 535 nm (green) in HepG2 cell free culture (AID 720686).
A short description of experiment [7]: qHTS assay to test for compound auto fluorescence at 460 nm (blue) in HepG2 cells (AID 720687). The essentials: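 Cells (2,000/well in MEM with 10% FBS) attached overnight at 37 C, then were exposed to compound or DMSO for 1 hr at 37 C, 5% CO2. Fluorescence read at Ex/Em 405/460 nm, expressed as triamterene-equivalent signal.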
Experiment [8] in a line: qHTS assay for identifying genotoxic compounds that show differential cytotoxicity against isogenic chicken DT40 cell lines with known DNA damage response pathways - wild type cell line (AID 743012). Also: nearly all actives have a fitted effect of over 60% in size. Also: potency is read from the fitted curve at half-maximal effect. In a few lines: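 Wild type DT40, 300 cells/well, ~0.5 h settle at 37 C/5% CO2; compounds in DMSO added by pintool; 40 h at 37 C/5% CO2; CellTiter-Glo, 30 min RT; luminescence.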

Experiment [9] in a line: qHTS assay for identifying genotoxic compounds that show differential cytotoxicity against isogenic chicken DT40 cell lines with known DNA damage response pathways - Rev3 mutant cell line (AID 743014). Also: nearly all actives have a fitted effect of over 55% in size. Also: potency is read from the fitted curve at half-maximal effect.
The nature of experiment [10]: qHTS assay to identify small molecule antagonists of the androgen receptor (AR) signaling pathway using the MDA cell line - cell viability counter screen (AID 743041; also: nearly all actives have a fitted effect of over 45% in size; also: potency is read from the fitted curve at half-maximal effect). The essentials: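 Viability counter screen run alongside the AR antagonist reporter: cells seeded 5 h before compound, R1881 added, 16 h incubation at 37C without CO2, fluorescent CellTiter-Fluor signal quantified.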

The nature of experiment [11]: qHTS assay to identify small molecule antagonists of the glucocorticoid receptor (GR) signaling pathway - cell viability counter screen (AID 720693). Also: nearly all actives have a fitted effect of over 55% in size.
Experiment [12] is described as follows: qHTS assay for identifying genotoxic compounds that show differential cytotoxicity against isogenic chicken DT40 cell lines with known DNA damage response pathways - Rad54/Ku70 mutant cell line (AID 743015). Also: nearly all actives have a fitted effect of over 60% in size. Also: potency is read from the fitted curve at half-maximal effect.
A short description of experiment [13]: qHTS assay to identify small molecule antagonists of the androgen receptor (AR) signaling pathway - cell viability counter screen (AID 743033; also: nearly all actives have a fitted effect of over 45% in size; also: potency is read from the fitted curve at half-maximal effect).
In experiment [14] the target is Glucocorticoid receptor (Homo sapiens) (UniProt P04150). In words: qHTS assay to identify small molecule agonists of the glucocorticoid receptor (GR) signaling pathway (AID 720691; active = well fitted activation curve with a large enough effect in the signal ratio in the repeat runs, not every such curve was filed as active; the % refers to the signal ratio). The note with it: GR-bla HeLa, beta-lactamase reporter ratio, 18 h; activation: at 62.4 µM (top of the series) unless noted. The essentials: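 Fluorescence intensity from LiveBLAzer B/G FRET substrate (2 h, room temperature) reports beta-lactamase expression driven by the glucocorticoid response element in GR-bla HeLa cells after 18 h compound exposure at 37 C.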

For experiment [15] the target is unchanged. The experiment is described as follows: qHTS assay to identify small molecule antagonists of the glucocorticoid receptor (GR) signaling pathway (AID 720692; active = well fitted inhibition curve with a large enough effect in the signal ratio in the repeat runs, not every such curve was filed as active; the % refers to the signal ratio; also: potency is read from the fitted curve at half-maximal effect). In a few lines:
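HeLa GR-bla cells; cmpd + dex 5 nM final, 18 h 37 C; LiveBLAzer B/G FRET substrate 2 h RT; fluorescence intensity read. Antagonist mode, qHTS.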

Experiment [16] can be described thus: qHTS assay to test for compound auto fluorescence at 535 nm (green) in HEK293 cell free culture (AID 720682). The essentials:
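Read-out: 485/535 nm fluorescence intensity, calibrated against fluorescein. Medium only (DMEM + 10% FBS, no cells); test compound or DMSO vehicle added by pintool before plate reading.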

Experiment [17] has as its target Androgen receptor (Homo sapiens) (UniProt P10275). In words: qHTS assay to identify small molecule antagonists of the androgen receptor (AR) signaling pathway (AID 743035; active = well fitted inhibition curve with a large enough effect in the signal ratio in the repeat runs, not every such curve was filed as active; the % refers to the signal ratio). In a few lines:
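Fluorescence from a beta-lactamase FRET substrate (LiveBLAzer B/G, 2 h, room temperature) measured inhibition of R1881-stimulated signaling in GeneBLAzer AR-UAS-bla HEK293 cells exposed to compound for 16 h at 37C.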

Experiment [18] has the same target. In words: qHTS assay to identify small molecule agonists of the androgen receptor (AR) signaling pathway (AID 743036; active = well fitted activation curve with a large enough effect in the signal ratio in the repeat runs, with a control signal flat, not every such curve was filed as active; the % refers to the signal ratio). In a few lines:
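HEK293 cells stably carrying a UAS-driven beta-lactamase reporter (GeneBLAzer AR-UAS-bla-GripTite) were plated at 2,000 cells/well, rested 4 h at 37C, then exposed to compounds in DMSO for 16 h. LiveBLAzer B/G FRET substrate was added for 2 h at room temperature; fluorescence read.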

For experiment [19] the target is unchanged. In words: qHTS assay to identify small molecule agonists of the androgen receptor (AR) signaling pathway using the MDA cell line (AID 743040; also: nearly all actives have a fitted effect of over 20% in size). The essentials:
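Luminescence from ONE-Glo, read after 30 min at room temperature, reflects MMTV-driven luciferase in MDA-kb2 cells (AR- and GR-responsive). Treatment lasted 16 h at 37C, 0% CO2.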

Experiment [20] shares this target. In words: qHTS assay to identify small molecule antagonists of the androgen receptor (AR) signaling pathway using the MDA cell line (AID 743042; also: nearly all actives have a fitted effect of over 55% in size). In a few lines:
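MDA-kb2 cells (human breast carcinoma, stably carrying an MMTV-luciferase reporter responsive to AR and GR) were plated at 3,000 cells/well and preincubated 5 hr at 37C, then given compound plus R1881 agonist for 16 h. ONE-Glo luminescence was read.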

Sequence of Androgen receptor (Homo sapiens) (P10275 whole entry, looked up): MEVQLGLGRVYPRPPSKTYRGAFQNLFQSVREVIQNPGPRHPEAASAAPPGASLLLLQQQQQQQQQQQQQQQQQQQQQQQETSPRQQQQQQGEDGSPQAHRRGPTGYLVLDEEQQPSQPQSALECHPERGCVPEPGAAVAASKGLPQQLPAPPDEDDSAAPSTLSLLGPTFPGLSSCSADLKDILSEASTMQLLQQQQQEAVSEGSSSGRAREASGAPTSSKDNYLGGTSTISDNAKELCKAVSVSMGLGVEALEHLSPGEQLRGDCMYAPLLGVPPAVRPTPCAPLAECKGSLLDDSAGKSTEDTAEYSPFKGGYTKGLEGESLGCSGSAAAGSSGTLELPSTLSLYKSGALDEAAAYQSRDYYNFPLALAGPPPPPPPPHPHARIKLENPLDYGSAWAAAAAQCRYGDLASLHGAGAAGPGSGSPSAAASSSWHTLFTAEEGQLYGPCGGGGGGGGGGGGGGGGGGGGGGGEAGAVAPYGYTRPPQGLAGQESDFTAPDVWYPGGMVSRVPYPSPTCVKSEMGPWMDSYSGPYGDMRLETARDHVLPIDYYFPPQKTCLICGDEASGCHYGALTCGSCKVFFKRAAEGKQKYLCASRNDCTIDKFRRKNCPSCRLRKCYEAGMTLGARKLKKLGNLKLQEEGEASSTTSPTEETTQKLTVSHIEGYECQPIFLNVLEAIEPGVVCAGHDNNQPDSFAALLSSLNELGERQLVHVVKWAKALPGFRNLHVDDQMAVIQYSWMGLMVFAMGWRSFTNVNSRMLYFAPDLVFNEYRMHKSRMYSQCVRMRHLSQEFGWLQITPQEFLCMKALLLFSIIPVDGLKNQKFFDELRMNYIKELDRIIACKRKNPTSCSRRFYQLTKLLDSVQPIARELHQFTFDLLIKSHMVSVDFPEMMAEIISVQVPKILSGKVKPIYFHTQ
Sequence of Glucocorticoid receptor (Homo sapiens) (P04150 whole entry, looked up): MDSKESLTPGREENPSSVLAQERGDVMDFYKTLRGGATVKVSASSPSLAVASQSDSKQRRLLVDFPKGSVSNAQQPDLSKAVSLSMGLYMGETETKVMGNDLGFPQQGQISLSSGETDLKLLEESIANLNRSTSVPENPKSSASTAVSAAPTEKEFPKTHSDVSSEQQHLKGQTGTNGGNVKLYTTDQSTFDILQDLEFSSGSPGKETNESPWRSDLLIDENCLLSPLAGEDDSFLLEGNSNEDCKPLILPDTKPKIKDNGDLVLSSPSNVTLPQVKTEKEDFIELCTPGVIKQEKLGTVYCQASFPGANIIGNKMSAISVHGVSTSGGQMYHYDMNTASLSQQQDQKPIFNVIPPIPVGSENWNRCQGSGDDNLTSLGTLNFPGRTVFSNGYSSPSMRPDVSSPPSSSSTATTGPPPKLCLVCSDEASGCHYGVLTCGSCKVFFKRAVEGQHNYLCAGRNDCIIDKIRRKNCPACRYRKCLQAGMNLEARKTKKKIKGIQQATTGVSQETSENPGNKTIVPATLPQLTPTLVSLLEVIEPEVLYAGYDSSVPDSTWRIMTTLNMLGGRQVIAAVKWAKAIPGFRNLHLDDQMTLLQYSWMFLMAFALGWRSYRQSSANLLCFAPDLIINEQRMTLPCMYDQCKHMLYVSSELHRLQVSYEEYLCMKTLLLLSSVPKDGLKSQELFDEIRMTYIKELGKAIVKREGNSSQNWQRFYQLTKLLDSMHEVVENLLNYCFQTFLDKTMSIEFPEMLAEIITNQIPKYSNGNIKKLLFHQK

As for `CC(C)n1c(/C=C/[C@@H](O)C[C@@H](O)CC(=O)O)c(-c2ccc(F)cc2)c2ccccc21`, the call in [1], in experiment [3], in [4], in [6] and in [7] was inactive. The Potency result in experiment [2], in experiment [5] and in experiment [10] was “inactive” each time. The Potency in experiment [8] is 1.06 µM (active) and 6.11 µM (active); in [9], 9.4 nM (active) and 3.06 µM (active).

Regarding `CS(=O)(=O)Nc1ccc([N+](=O)[O-])cc1Oc1ccccc1`, the result in experiment [1], in experiment [3], in experiment [4], in experiment [6] and in experiment [7] was inactive. In addition, the Potency entry in experiment [2], in [11], in experiment [8], in experiment [9], in [12] and in experiment [13] was “inactive” each time. Also, the Potency entry in [10] is “inactive”.

Consider `ClC1=C(Cl)C(Cl)(Cl)C(Cl)=C1Cl`, for which the outcome in experiment [1], in [3], in [4], in experiment [6] and in experiment [7] was inactive. Besides, the Potency entry in experiment [2], in experiment [14], in [13] and in experiment [10] was “inactive” throughout. Also, the Potency in experiment [15] is 13.8 µM (active); in [8], “inactive and 770 nM (active)”; in [9], “inactive and 864 nM (active)”.

Take `CC1CC(OC(=O)c2ccccc2O)CC(C)(C)C1` (configuration not stated): the compound was classed as inactive in experiment [1], in [3], in experiment [4], in experiment [6] and in [7]. For the same compound, the Potency result in [2], in experiment [14], in [15], in [11], in experiment [8] and in experiment [9] was “inactive” in each case. Also, the Potency result in [13] and in experiment [10] was “inactive” in each case.

As for `CN(C)c1ccc(C(=N)c2ccc(N(C)C)cc2)cc1`, the outcome in experiment [1], in experiment [16], in [3], in [4] and in experiment [6] was inactive. Moreover, the Potency result in experiment [5], in experiment [14] and in experiment [11] was “inactive” each time. In addition, the Potency in experiment [8] was 5.38 µM (active) and 11.7 µM (active); in experiment [9], 2.4 µM (active) and 8.31 µM (active); in [12], 3.81 µM (active) and 11.7 µM (active); in [13], 34.2 µM (active) and 37.4 µM (active); in experiment [10], 60.4 µM (active).

As to `CCCCCCCCC`, the call in experiment [1], in experiment [3], in experiment [4], in [6] and in experiment [7] was inactive. Moreover, the Potency result in experiment [2], in [5], in [14], in experiment [15], in [8] and in [9] was “inactive” in each case. The Potency entry in [12], in [13] and in [10] was “inactive” in each case.

In the case of `CC[Si](OC(C)=O)(OC(C)=O)OC(C)=O`, the result in experiment [1], in experiment [3], in experiment [4], in experiment [6] and in experiment [7] was inactive. In addition, the Potency entry in experiment [2], in [11], in [8], in [9], in experiment [13] and in experiment [10] was “inactive” each time.

For the compound `CCCCOCCOCCOC(=O)CCCCC(=O)OCCOCCOCCCC`, the call in experiment [1], in experiment [3], in experiment [4], in experiment [6] and in experiment [7] was inactive. Further, the Potency entry in [2], in experiment [14], in [15], in experiment [8], in experiment [9] and in experiment [12] was “inactive” each time. Further, the Potency result in experiment [13] and in experiment [10] was “inactive” each time.

`CC(C)(C)C(=O)C1C(=O)c2ccccc2C1=O`: the call in experiment [1], in [3], in experiment [4], in experiment [6] and in experiment [7] was inactive. For the same compound, the Potency entry in [2], in experiment [14], in [11] and in [13] was “inactive” in each case. Moreover, the Potency in experiment [8] is 60.5 µM (active) and 12.2 µM (active); in experiment [9], “inactive and 13.7 µM (active)”.

`Nc1nc2ncc(CNc3ccc(C(=O)N[C@@H](CCC(=O)O)C(=O)O)cc3)nc2c(=O)[nH]1`: the compound was classed as inactive in experiment [1], in experiment [3], in experiment [4], in experiment [6], in [17] and in experiment [18]. Further, the compound was classed as inactive in experiment [19] and in [20]. The Potency in [2] was 35.5 µM (active). In addition, the Potency result in experiment [14], in experiment [15], in experiment [8], in [9], in [12] and in experiment [13] was “inactive” in each case. In addition, the Potency result in experiment [10] is “inactive”.

Take `O=C1CCCCC1`: the call in [1], in experiment [3], in experiment [4], in experiment [6], in experiment [7] and in [17] was inactive. In addition, the outcome in [18], in [19] and in experiment [20] was inactive. Also, the Potency result in [2], in experiment [5], in [14], in experiment [15], in experiment [11] and in experiment [8] was “inactive” in each case. Also, the Potency entry in experiment [9], in experiment [13] and in experiment [10] was “inactive” each time.

As for `Cc1cc(=O)[nH]c(C(C)C)n1`, the outcome in [1], in experiment [3], in [4], in [6], in [7] and in experiment [17] was inactive. In addition, the compound was classed as inactive in [18], in [19] and in experiment [20]. Besides, the Potency result in [2], in experiment [5], in experiment [14], in experiment [15], in experiment [8] and in experiment [9] was “inactive” each time. Moreover, the Potency entry in experiment [12], in experiment [13] and in [10] was “inactive” each time.

As for `O=S(=O)(Oc1ccc(Cl)cc1Cl)c1ccccc1`, the call in [1], in experiment [3], in experiment [4], in experiment [6] and in experiment [7] was inactive. Also, the Potency entry in [2], in [5], in experiment [8], in experiment [12], in experiment [13] and in experiment [10] was “inactive” each time.

These data come from PubChem BioAssay (Tox21).
